LmPK inh – inhibitors of Leishmania mexicana pyruvate kinase. Q27686. purified LmPK, Kinase-Glo ATP luminescence, 1 h. Potency, µM (highest dose often 57.5 µM), for the others: at the top dose activity change, negative = inhibition, usual class: inhibitors. actives 0.37% (n = 290,000). AID 1721; note: potency is the fitted concentration of half-maximal effect; % is set by controls: 0 for no effect and ±100 for the full control effect
Target sequence (Q27686 whole entry, looked up): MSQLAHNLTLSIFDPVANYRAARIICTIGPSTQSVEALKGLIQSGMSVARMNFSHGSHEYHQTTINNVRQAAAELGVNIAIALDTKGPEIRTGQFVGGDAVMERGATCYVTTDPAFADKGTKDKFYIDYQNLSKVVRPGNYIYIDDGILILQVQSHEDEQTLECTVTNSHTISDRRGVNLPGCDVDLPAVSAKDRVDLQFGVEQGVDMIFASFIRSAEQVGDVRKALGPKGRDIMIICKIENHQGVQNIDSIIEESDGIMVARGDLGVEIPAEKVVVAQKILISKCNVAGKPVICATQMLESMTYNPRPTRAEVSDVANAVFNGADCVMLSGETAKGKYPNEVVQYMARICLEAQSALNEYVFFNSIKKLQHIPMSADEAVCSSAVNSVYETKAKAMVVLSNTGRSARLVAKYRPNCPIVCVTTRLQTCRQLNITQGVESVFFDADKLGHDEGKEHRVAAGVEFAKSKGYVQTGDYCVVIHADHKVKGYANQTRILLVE
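Screened at intermediate enzyme activity to detect both inhibitors and activators: LmPK at 0.1 nM, with a 0.5 nM enzyme column as activation reference. PEP 0.5 mM, ADP 0.1 mM; ATP detected by luminescence after 1 h.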
Cycloheximide cs – counter-screen for Shiga toxin inhibitors: cycloheximide protein synthesis inhibition; actives 12% (n = 300,000); cell reporter, cycloheximide protein synthesis inhibition counterscreen; max response, %; in the data active = max response mostly above about 13%, no sharp cut-off; inactive = mostly below about 14%; note: read at 38.3 µM for the half of the compounds with a filed dose; 0% is about no effect
Shiga toxin inh – inhibitors of Shiga toxin in Vero cells. Vero cells, Shiga toxin protein synthesis inhibition reporter. inhibition, % at 38.7 µM. actives 9.2% (n = 290,000); in the data active = inhibition mostly above about 28%, no sharp cut-off; inactive = mostly below about 43%; note: 0% is about no effect
RE007 growth inh – less growth of the S. pombe RE007 Vpr strain; S. pombe RE007 Vpr strain, BacTiter-Glo ATP luminescence, 24 h; Potency, µM (doses to about 92.2 µM), for inactives: at the top dose activity change, negative = less growth, hits mostly inhibitors; actives 0.21% (n = 360,000); active = well fitted falling curve with a large enough effect; inconclusive = small, poorly fitted or top-dose-only effect; inactive = no such curve, though single readings can be large or run the other way; note: potency is the fitted concentration of half-maximal effect; % is set by controls: 0 for no effect and ±100 for the full control effect; nearly all actives have a fitted effect of over 50% in size
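Fission yeast strain RE007, carrying one chromosomally integrated HIV-1 vpr copy, was seeded at OD 0.01 in PMG+AL medium with 23 nL pinned compound. After 24 h at 30 °C and 99% humidity, viability was read by BacTiter-Glo luminescence.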
Giardia FBPA inh-1 – blocks Giardia fructose-bisphosphate aldolase activity; purified Giardia FBPA; AID 2451; A8B2U2; actives 0.71% (n = 290,000); Potency, µM (titrated, usually from 59.6 µM), inactives show top-dose activity, negative = inhibition, most hits filed as inhibitors; note: potency is the fitted concentration of half-maximal effect; % is set by controls: 0 for no effect and ±100 for the full control effect; nearly all actives have a fitted effect of over 55% in size
Target sequence (A8B2U2 whole entry, looked up): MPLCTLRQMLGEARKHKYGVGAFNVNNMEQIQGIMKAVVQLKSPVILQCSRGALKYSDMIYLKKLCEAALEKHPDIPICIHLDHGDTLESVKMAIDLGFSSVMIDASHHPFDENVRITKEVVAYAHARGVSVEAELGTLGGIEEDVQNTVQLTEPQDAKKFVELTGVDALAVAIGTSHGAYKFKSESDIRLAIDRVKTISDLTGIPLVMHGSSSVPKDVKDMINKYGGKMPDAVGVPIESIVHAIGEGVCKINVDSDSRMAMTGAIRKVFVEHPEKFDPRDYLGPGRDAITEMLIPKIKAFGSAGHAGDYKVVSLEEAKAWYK
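Giardia FBPA (40 nM reagent) was preincubated 10 min at RT with compound (up to 57.5 uM final), then substrate plus GAPDH/TPI/NAD/arsenate coupling system with diaphorase/resazurin was added; resorufin fluorescence (525/598 nm) was read after 20 min.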
TbPYK inhibitor – inhibitors of Trypanosoma brucei pyruvate kinase; actives 0.12% (n = 410,000); TbPYK enzyme, Kinase-Glo Plus ATP luminescence, 45 min; AID 624173; Potency, µM (series often up to 76.8 µM), inactives show top-dose activity, negative = inhibition, actives largely listed as inhibitors; Q57TT1; note: potency is the fitted concentration of half-maximal effect; % is set by controls: 0 for no effect and ±100 for the full control effect; nearly all actives have a fitted effect of over 50% in size
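Luminescence from Kinase-Glo Plus, added after a 45-minute room-temperature reaction, served as the end-point read-out. The enzyme and substrate were preincubated with compound before ADP (130 uM final) initiated turnover. Concentration-effect curves came from normalized qHTS data.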
Giardia growth – blocks growth of Giardia lamblia trophozoites; actives 5% (n = 1,500); shares compounds with Giardia FBPA inh-1; Giardia lamblia trophozoite growth inhibition; Potency, µM (top dose mostly 57.5 µM), without a hit: top-dose activity change, negative = inhibition, actives largely listed as inhibitors;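 note: potency is the fitted concentration of half-maximal effect; trophozoites exposed to compound for 48 h at 37 °C; % is set by controls: 0 for no effect and ±100 for the full control effect; nearly all actives have a fitted effect of over 70% in size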
Mammal cell tox – toxic to mammalian cells in Giardia aldolase counter-screen; shares compounds with Giardia FBPA inh-1; mammalian cell viability counter-screen, qHTS; Potency, µM (doses to about 57.5 µM), for the others: at the top dose viability change, negative = toxicity, actives largely listed as inhibitors; actives 4% (n = 1,500); AID 2786;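 note: Chinese hamster ovary cells used as mammalian cytotoxicity surrogate; viability measured as cellular ATP by luminescence; potency is the fitted concentration of half-maximal effect; compound exposure lasted 48 h before reading; % is set by controls: 0 for no effect and ±100 for the full control effect; nearly all actives have a fitted effect of over 60% in size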
Giardia FBPA inh-2 – confirmation of Giardia fructose-bisphosphate aldolase inhibitors | actives 5% (n = 1,500) | purified Giardia aldolase enzyme activity, qHTS | shares compounds with Giardia FBPA inh-1 | Potency, µM (titrated, usually from 57.5 µM), without a hit: top-dose activity change, negative = inhibition, actives largely listed as inhibitors | AID 2787; note: potency is the fitted concentration of half-maximal effect; % is set by controls: 0 for no effect and ±100 for the full control effect; nearly all actives have a fitted effect of over 45% in size
Rabbit aldolase – rabbit FBP aldolase inhibition by Giardia aldolase hits. AID 2794. Rabbit muscle FBPA enzyme inhibition, selectivity counter-screen. shares compounds with Giardia FBPA inh-1. Potency, µM (doses to about 57.5 µM), inactives show top-dose activity, negative = inhibition, usual class: inhibitors. actives 4% (n = 1,500); note: potency is the fitted concentration of half-maximal effect; % is set by controls: 0 for no effect and ±100 for the full control effect; nearly all actives have a fitted effect of over 60% in size
GAPDH counter – counter-screen for Giardia aldolase inhibitors: GAPDH coupling enzyme; GAPDH coupling enzyme counterscreen, biochemical, qHTS; shares compounds with Giardia FBPA inh-1; Potency, µM (doses to about 57.5 µM), for inactives: top-dose activity change, negative = inhibition, hits mostly inhibitors; actives 6% (n = 1,500); note: potency is the fitted concentration of half-maximal effect; % is set by controls: 0 for no effect and ±100 for the full control effect; nearly all actives have a fitted effect of over 55% in size
The depositor's hits bear a star; ? = inconclusive; nt = not tested or not shown; [ ] = remark or other dose. Many of the other results were omitted from the sample, so hits are more common in it than they were. Unless noted, calls come from the whole dose curve; as a rule, active = well fitted curve in the direction sought with a large enough effect; inconclusive = small, poorly fitted or top-dose-only effect, or another doubt; inactive = no such curve, though single readings can be large; an effect the other way counts as inactive or inconclusive.

SMILES | LmPK inh | Cycloheximide cs | Shiga toxin inh | RE007 growth inh | Giardia FBPA inh-1 | TbPYK inhibitor | Giardia growth | Mammal cell tox | Giardia FBPA inh-2 | Rabbit aldolase | GAPDH counter
N#CC(C#N)=C(C#N)c1ccc(Nc2ccccc2)cc1 | -27% | -1 | nt | 18% | 22µM* | -5% | ? | -8% | -17% | -8% | -18%
Cc1c(CC(=O)NCc2ccc(F)cc2)c(=O)oc2cc(O)c(Cl)cc12 | nt | nt | nt | nt | nt | -4% | nt | nt | nt | nt | nt
O=C(O)Cn1c2ccccc2c2n[nH]c(=S)nc21 | 2% | -4 | nt | 8% | 8.9µM* | ? | 19% | -3% | 7% | 4% | 8%
COc1ccccc1CNc1ncccn1 | -1% | 2 | 2 | -9% | 18µM* | -4% | -2%[10.4 µM] | 18% | -3% | 2% | 6%
Cn1nnc(NC(=O)c2cccs2)n1 | 2% | 10 | 15 | -9% | 2% | 2% | nt | nt | nt | nt | nt
COc1cc(-c2nc(S(=O)(=O)c3ccc(C)cc3)c(N3CCOCC3)o2)cc(OC)c1OC | 1% | 1 | -8 | 39% | 35µM* | 5% | ? | -22% | 3% | 10% | 6%
CCN(CC)S(=O)(=O)c1cccc(C(=O)N/N=C2\CCCC(=O)C2)c1 | -1% | -1 | 20 | -7% | 1% | -3% | nt | nt | nt | nt | nt
CCN(CC)S(=O)(=O)c1cccc(C(=O)N/N=C/c2ccccn2)c1 | 4% | 33* | 8 | -14% | 18µM* | -8% | -30% | 9% | 9% | 8% | 7%
O=C(CNCc1ccco1)Nc1cccc(S(=O)(=O)N2CCCCC2)c1 | -1% | -3 | 8 | 1% | 18µM* | -15% | -4%[10.4 µM] | -7% | 5% | 0% | 7%
COc1ccc(OC)c(C2CC(=O)N3CN(c4ccccc4)CSC3=C2C#N)c1 (configuration not stated) | 18% | -2 | -6 | -2% | 1.8µM* | 3.5µM* | ? | 2% | -22% | ? | -15%
CCc1nnc(N/N=C/c2ccccc2Cl)n1N | -3% | -2 | 37 | -6% | 18µM* | -7% | ? | 3% | -26% | -15% | -19%
CCCCOc1ccccc1C(=O)N(Cc1sccc1C)C1CCS(=O)(=O)C1 (configuration not stated) | nt | nt | nt | nt | nt | 0% | nt | nt | nt | nt | nt
COc1c(Cl)c(=O)oc2ccc(Cl)cc12 | nt | nt | nt | 9% | nt | 8% | nt | nt | nt | nt | nt
COc1ccccc1C(=O)NCCC(=O)NCc1ccccn1 | nt | nt | nt | -3% | nt | -3% | nt | nt | nt | nt | nt
O=C(/C=C/c1ccc(Br)cc1)NC(=S)N1C[C@H]2C[C@H](C1)c1cccc(=O)n1C2 | 2% | -1 | -3 | 5% | ? | -6% | nt | nt | nt | nt | nt
O=C(CSc1nncn1-c1cccnc1)Nc1cccc(C(F)(F)F)c1 | -1% | -7 | -9 | 1% | 15% | 0% | nt | nt | nt | nt | nt
CCCn1nnc(NC(=S)NC(=O)c2cccs2)n1 | ? | 8 | 3 | -24% | 5µM* | 3% | ? | -2% | 8% | 5% | 13%
COc1ccc(NC(=O)CN(C)C(=O)C2(c3ccccc3)CCCC2)cc1 | nt | nt | nt | -4% | nt | 2% | nt | nt | nt | nt | nt
CCOC(=O)C1CCC(CN(Cc2ccc(Cl)cc2)S(=O)(=O)c2cc(Cl)cc(Cl)c2)CC1 (configuration not stated) | nt | nt | nt | nt | nt | -6% | nt | nt | nt | nt | nt
COc1ccc(NN=Nc2nc3c([nH]2)c(=O)n(C)c(=O)n3C)cc1 | -5% | 40* | 84* | 5% | 18µM* | ? | ? | -10% | 13µM* | ? | ?
CCCCN(CC)C(=O)CSc1nc2ccccc2c(=O)n1Cc1ccco1 | nt | nt | nt | nt | nt | -3% | nt | nt | nt | nt | nt
CCCCc1nnc(NC(=O)CSCc2cc(=O)n3cc(C)sc3n2)s1 | -2% | -2 | 4 | -3% | 4µM* | 0% | 7%[38.3 µM] | ? | ? | 19% | -5%
O=C(CC1(CC(=O)N2CCOCC2)CCCC1)Nc1ccc(F)cc1 | nt | nt | nt | 4% | nt | 3% | nt | nt | nt | nt | nt
O=C(Nn1cc(C(=O)Nc2ccc(F)cc2F)c2ccccc2c1=O)c1cnccn1 | 2% | -5 | -2 | -6% | 18µM* | -1% | ? | -9% | -9% | 1% | -17%
Cc1ccc(-n2nc(CO)c(C(=O)NCc3cccs3)n2)cc1C | nt | nt | nt | nt | nt | -3% | nt | nt | nt | nt | nt
SMILES | LmPK inh | Cycloheximide cs | Shiga toxin inh | RE007 growth inh | Giardia FBPA inh-1 | TbPYK inhibitor | Giardia growth | Mammal cell tox | Giardia FBPA inh-2 | Rabbit aldolase | GAPDH counter
O=C(O[C@@H]1OC2COC(=O)c3cc(O)c(O)c(O)c3-c3c(cc(O)c(O)c3O)C(=O)O[C@@H]([C@H]1O)[C@@H]2O)c1cc(O)c(O)c(O)c1 | -28% | -2 | -12 | 3% | ? | ? | -33%[38.3 µM] | -6% | ? | ? | ?
Cc1cnc(NC(=O)Cc2ccc(Br)cc2)s1 | -5% | 2 | 2 | 5% | 4% | -13% | nt | nt | nt | nt | nt
S=c1[nH]nc(-c2ccn[nH]2)n1-c1ccccc1Cl | ? | 28* | 72* | 13% | 20µM* | ? | 45µM* | -11% | 0% | -1% | 5%
CCS(=O)(=O)N1CCN(Cc2ccncc2)CC1 | -3% | -2 | 2 | -7% | 14µM* | -8% | 14% | 12% | 7% | 4% | 17%
Cc1nc(NC(=S)NC(=O)c2ccccc2)sc1C | -11% | 39* | 69* | -4% | 11µM* | 2% | ? | ? | -2% | 4% | 8%
COc1ccc(N2CSC3=C(C#N)C(c4cccc(OC)c4OC)CC(=O)N3C2)cc1 (configuration not stated) | 13% | -3 | -6 | -8% | 2µM* | 13µM* | 15% | 7% | ? | ? | ?
COc1ccc(NS(=O)(=O)c2c(C)cc(C)cc2C)cn1 | -11% | 4 | -21 | -2% | ? | 0% | -13%[38.3 µM] | 1% | -17% | -20% | -20%
O=C(O)c1[nH]c(=O)[nH]c(=O)c1F | 6% | 1 | -6 | -1% | 20µM* | -2% | 27% | -6% | 5% | 6% | 10%
CN(CCOc1ccccc1)CC(=O)Nc1ccc(S(=O)(=O)N2CCCC2)cc1 | -8% | -2 | 8 | -13% | 16µM* | 22% | ? | 1% | 8% | 12% | 2%
COCC1CCN(C(=O)c2cc(COc3ccccc3SC)on2)C1 (configuration not stated) | 3% | -4 | -9 | -7% | 5% | -11% | nt | nt | nt | nt | nt
